Several values for one entry are separate records, joined by “and”; a condition that tells them apart may be missing. Identical values can stand only once. Screen size: about 420,000 compounds; about 50,000 (12%) were called active. Inconclusive results (about 26%) are left out. The list comes from a sample in which actives are over-represented; it also holds similar structures and randomly drawn compounds. A number with no mark means an inactive call. Calls come from the whole dose curve; as a rule, active = well fitted inhibition curve with a large enough effect; inconclusive = small, poorly fitted or top-dose-only effect; inactive = flat fitted curve, though single readings scatter.
% is set by controls: 0 for no effect and ±100 for the full control effect; potency is the fitted concentration of half-maximal effect.

The assay in a line: qHTS for Inhibitors of human tyrosyl-DNA phosphodiesterase 1 (TDP1): qHTS in cells in presence of CPT. Note: nearly all actives have a fitted effect of over 55% in size. As to conditions: chicken DT40 Tdp1-/-;hTDP1 cells + 20 nM CPT, ATP luminescence, 48 h; series mostly up to 46.2 µM; activity change, negative = growth inhibition: at the top concentration. An outline of the steps: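 Cell growth measured by CellTiter-Glo luminescence after a minimum 48 h, 37 C compound exposure with 20 nM CPT in Tdp1-knockout DT40 cells stably expressing hTDP1, seeded 400/well; qHTS titration format.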
Background: qHTS replaces the single test concentration by a dilution series.
As for `O=C(COc1ccc(F)cc1)N(CC1=CCS(=O)(=O)C1)c1ccccc1`, the “activity change, negative = growth inhibition” value was -20.9%. On the same count and under the same terms, under `Cn1cc(CN2CCCC(CO)C2)c(-c2ccc(Oc3ccccc3)cc2)n1` (stereo not given) stands -29.3%; under `COc1ccccc1OC(C)C(=O)Nc1ccc(S(=O)(=O)Nc2nccs2)cc1` (stereo not given), 2.34%; under `CC(C)Oc1ccc(S(=O)(=O)N2CCOCC2)cc1NC(=O)C1CCCC1`, -10%. With `CC(=O)c1ccc(OC(=O)N2CCOCC2)cc1`, the “activity change, negative = growth inhibition” value is -5.46%. Regarding `COc1cc(Cl)c(NC(=O)CC(C)S(=O)(=O)c2cc3c(cc2C)NC(=O)CO3)c(OC)c1` (stereo not given), the “activity change, negative = growth inhibition” value is -13.4%.

For the compound `CCc1nc2nc(C)c(NS(=O)(=O)c3ccc4c(c3)CCCC4)c(=O)n2[nH]1`, the “activity change, negative = growth inhibition” value is -0.594%. Turning to `O=C(Nc1ccc2nc(SCC(=O)N3CCCc4ccccc43)sc2c1)c1ccc(Cl)cc1`, the Potency was 5.17 µM (active).

Consider `CCOc1ccc(N(Cc2ccccc2)C(=O)c2nc(SCC)ncc2Cl)cc1`, for which the Potency is 29.1 µM (active). Turning to `CCOC(=O)NC(=O)CSc1nnc(SCCC(=O)O)s1`, the “activity change, negative = growth inhibition” value is 3.61%.

In the case of `Cc1ccnc2nc(C(=O)OCC(=O)N(CC(C)C)CC(C)C)nn12`, the Potency result is “inactive”. For the compound `O=C(CCc1ccccc1)Nc1ccnn1C1CCN(Cc2ccc(OCCO)cc2)CC1`, the “activity change, negative = growth inhibition” value was 6.63%. Take `CCCCN=C1C([N+](=O)[O-])=CC=C2C1=NC1(CCCCC1)N2O`: the “activity change, negative = growth inhibition” value was -26.7%. Regarding `COc1ccc(CC(=O)N2N=C(C)CC2(O)C(F)(F)F)cc1` (stereo not given), the Potency was 2.91 µM (active). With `CCC(=O)Nc1ccc(-c2ccc(N3CCCCC3)nn2)cc1`, the “activity change, negative = growth inhibition” value was -27.5%. Take `CC1CCN(c2ccc([N+](=O)[O-])cc2C(N)=O)CC1`: the “activity change, negative = growth inhibition” value was -6.2%. Consider `COc1cc(OC)c(C2C=C(C(=O)O)Nc3ncnn32)cc1OC` (stereo not given), for which the “activity change, negative = growth inhibition” value is 0.986%. As to `CC(C)C(=O)Nc1nnc(SCC(=O)N2C(C)CCCC2C)s1` (stereo not given), the “activity change, negative = growth inhibition” value was 4.9%.

As for `Cc1ccc(C)c(NC(=O)Cn2ccn(-c3ccc(F)cc3)c(=O)c2=O)c1`, the “activity change, negative = growth inhibition” value is 8.32%. Turning to `O=C(Nc1ccc(S(=O)(=O)Nc2ncccn2)cc1)C12CC3CC(CC(C3)C1)C2`, the “activity change, negative = growth inhibition” value is 10.4%. `Cc1nc(C(F)(F)F)ccc1C(=O)N1CCC1(C)C(=O)NS(=O)(=O)c1ccc(F)cc1F` (stereo not given): the “activity change, negative = growth inhibition” value is -11.8%. Consider `CCOC(=O)N1CCN(C(c2cccnc2)c2ccc3cccnc3c2O)CC1` (stereo not given), for which the Potency is 3.66 µM (active). For `COc1ccccc1C(=O)Nc1nc2nc(-c3ccccc3)cc(=O)n2[nH]1`, the “activity change, negative = growth inhibition” value was -23.3%. With `O=C(O)CSCC(=O)Nc1ccc(C(F)(F)F)cc1`, the “activity change, negative = growth inhibition” value is 17.9%. For the compound `CC(=O)c1cccc(-c2ccc(CN3C(CC(C)C)C(=O)N(Cc4cn(CC5CCCCC5)nn4)CCS3(=O)=O)cc2)c1` (stereo not given), the Potency was 20.6 µM (active).

As for `CCN(CC)S(=O)(=O)c1ccc(NC(=O)c2cnc(C)cn2)cc1`, the “activity change, negative = growth inhibition” value was -2.9%. Turning to `N#CC1(C#N)C(C(=O)C23CC4CC(CC(C4)C2)C3)C12CCOCC2` (stereo not given), the “activity change, negative = growth inhibition” value is -6.84%. Regarding `COc1ccc(C2NC(=O)C(=O)/C2=C(\O)c2ccc(Cl)cc2)cc1OC` (stereo not given), the “activity change, negative = growth inhibition” value is 1.92%.

As to `NN=C(NN=Cc1ccccc1)c1ccccc1`, the Potency was 8.2 µM (active).

In the case of `Clc1ccc(-c2csc(-c3ccncc3)n2)cc1`, the “activity change, negative = growth inhibition” value is 5.47%. Same read-out and setting: under `COc1ccccc1C(=O)N/C(=C/c1ccc2c(c1)OCO2)C(=O)Nc1cccc(C(=O)O)c1` stands -15.3%. In the case of `CC(C)Oc1ccc(CCC(=O)NNC(=S)NCc2ccccc2)cc1`, the “activity change, negative = growth inhibition” value is 4.02%. Consider `O=C(Nc1nnc(S(=O)(=O)N2CCCCCC2)s1)c1cccc(Br)c1`, for which the Potency was 5.8 µM (active) and 25.9 µM (active).

On to `O=C(Nc1ccc(Cl)cc1)c1csc([C@@H]2O[C@H](CO)[C@H](O)[C@H](O)[C@H]2O)n1`, for which the “activity change, negative = growth inhibition” value is -10.8%. For the compound `Cc1cccc(C)c1NC(=O)CNC(=O)c1ccc(N2CCOCC2)c([N+](=O)[O-])c1`, the “activity change, negative = growth inhibition” value was -8.91%. Regarding `CC1CCC(CN2CCN=C2N(C)C)CC1` (stereo not given), the Potency is 8.2 µM (active). For the compound `Cc1ccc(Cn2c(C)c(C(=O)NCc3ccccc3C(F)(F)F)sc2=O)cc1`, the “activity change, negative = growth inhibition” value is -25.2%. For the compound `C[C@H](CO)N1C[C@H](C)[C@@H](CN(C)S(=O)(=O)c2ccc(F)cc2)OCc2cnnn2CCCC1=O`, the “activity change, negative = growth inhibition” value was -11.4%. On to `CCOC(=O)C1CCN(S(=O)(=O)c2cc(F)ccc2OC)CC1`, for which the “activity change, negative = growth inhibition” value is -16.9%. As to `CCN(CC)c1ccc(NC(=O)CN2CCN(CC(=O)Nc3ccc(Cl)cc3)CC2)cc1`, the Potency is 23.1 µM (active). For `O=C1/C(=C\c2ccsc2)NC(=S)N1c1ccccc1`, the “activity change, negative = growth inhibition” value is -5.02%. Turning to `CCOc1ccc2nc(NCCNC(=O)C(C)(C)C)c(C)cc2c1`, the “activity change, negative = growth inhibition” value is -4.1%. `Cc1ccc2c(c1)C(O)(CC(=O)c1cccc(-n3cccc3)c1)C(=O)N2` (stereo not given): the “activity change, negative = growth inhibition” value was 8.92%. Still for that read-out and setting: as for `CCCN=C1N(C)C[C@@H]2[C@@H]3C(=O)N(Cc4ccccc4)C(=O)[C@@H]3[C@](C)(C(=O)OC)N12`, the figure is 17.2%; as for `CCOc1ncccc1C(=O)Nc1ccc(S(=O)(=O)Nc2nc(C)cc(C)n2)cc1`, -17%. Consider `O=S(=O)(NC1CCCCC1N1CCC(O)CC1)c1ccc(Cl)cc1` (stereo not given), for which the “activity change, negative = growth inhibition” value is -20.2%. For the compound `Cn1c(=O)[nH]c(=O)c2c1[nH]c(=S)n2Cc1ccccc1`, the “activity change, negative = growth inhibition” value was -2.11%.

On to `C[C@H](CO)N1C[C@H](C)[C@@H](CN(C)C(=O)NC2CCCCC2)Oc2ccc(NC(=O)c3ccncc3)cc2C1=O`, for which the “activity change, negative = growth inhibition” value is 6.58%. Turning to `COc1ccc(S(=O)(=O)N2CCN(c3ccc(F)cc3)CC2)cc1-c1noc(C)n1`, the “activity change, negative = growth inhibition” value was 7.73%. For the compound `Cc1nnc(SCc2cc(=O)c3cc(F)ccc3[nH]2)n1C`, the “activity change, negative = growth inhibition” value was 10%. For the compound `CCOc1ccccc1C(=O)NCCCn1ccnc1`, the “activity change, negative = growth inhibition” value is 4.33%. In the case of `C=C(C)COc1ccc(-c2ncncc2-c2ccc(OC)cc2)c(O)c1`, the “activity change, negative = growth inhibition” value was -22.2%.

As to `Cc1c(Cl)cccc1NC(=O)NCCCN1CCCC1=O`, the “activity change, negative = growth inhibition” value was -4.46%. For `CC1CCN(Cc2nc(-c3ccc(Cl)cc3)no2)CC1`, the “activity change, negative = growth inhibition” value is -26.8%. In the case of `CCOC(=O)NN1C(=O)c2ccccc2NC1c1cccc(O)c1` (stereo not given), the “activity change, negative = growth inhibition” value is 7.21%.

`CCOC(=O)C1CCCN(S(=O)(=O)c2ccc3c(c2)C(C)(C)C(=O)N3C)C1` (stereo not given): the “activity change, negative = growth inhibition” value is -2.23%. Turning to `Cc1ccc2c(c1)N(CC(=O)N1CCC(C)CC1)C(=O)c1cccnc1O2`, the “activity change, negative = growth inhibition” value is 1.35%. `COc1ccccc1CNC(=O)CCCN1C(=O)NC2(CCCC2)C1=O`: the “activity change, negative = growth inhibition” value was -16.4%. In the case of `O=C(COC(=O)c1ccc2c(c1)OCCO2)NCc1ccccc1Cl`, the “activity change, negative = growth inhibition” value was 11.6%. Turning to `COC(=O)CSc1nc2ccccc2c(=O)n1Cc1ccccc1`, the “activity change, negative = growth inhibition” value is 0.481%. Same read-out and setting: as for `O=C(Cc1ccccc1)Nc1c(Cl)ccc2nsnc12`, the figure is -1.89%; as for `O=C(NCCN1CCOCC1)c1cnn(-c2nccc(-c3cccs3)n2)c1C1CC1`, 2.01%. In the case of `COc1cc(CC(=O)N2CCC(n3nccc3NC(=O)C3CC3)CC2)cc(OC)c1OC`, the “activity change, negative = growth inhibition” value is -0.897%. `COc1cccc(NC(=O)C2(C)CCN2Cc2ccccc2Cl)c1` (stereo not given): the Potency was 25.9 µM (active).

Take `COc1ccc(NC(=O)[C@H](NC(=O)[C@@H]2Cc3ccccc3CN2)c2ccccc2)cc1`: the “activity change, negative = growth inhibition” value was -24.6%.

(Values after PubChem BioAssay AID686979 (National Center for Advancing Translational Sciences (NCATS), 2013).)
